About 83,000 compounds went through this panel and 20% of them were active in at least one assay; those are over-represented in the sample as a whole.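 In brief: 96-well plates, 48 h treatment, single concentration, percent growth endpoint.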 Unmarked numbers belong to inactive results. Active and inactive are the calls of the source.

The test system of this experiment is U251 CNS. Description: NCI-60 one-dose screen, 48 h (100 = growth as untreated, 0 = no growth, -100 = all killed). The following applies: 10 µM. As to the method:
Growth inhibition of the U251 human tumor cell line is measured as a screen for anti-cancer activity. Cells are grown in 96 well plates and exposed to the test compound for 48 hours. Compounds are tested at a single concentration, which is 10^-5 M for most compounds. The reported endpoint is percent growth (GI% or GIPRCNT), where numbers from 0 - 100% represent growth inhibition, and numbers from -100% - 0 represent cell death. For example, a value of 40 represents 60% growth inhibition. A value of 0 means no net growth occurred over the course of the experiment. A value of -40 indicates 40% of cells at the beginning of the experiment died by the end of the experiment. A value of -100 means all cells are dead at the end of the experiment.
NCI-60 Human Tumor Cell Lines Screen was performed using the standard one-dose NCI protocol, which is described in more detail at https://dtp.cancer.gov/discovery_development/nci-60/default.htm.
Compounds with GIPRCNT values below 10 were considered active. Activity score was based on GIPRCNT using the following formula: […]
Score is 0 for GIPRCNT values of 100 or above, 50 for GIPRCNT values of 0, and 100 for GIPRCNT values of -100.
As for `CCN(CC)CCN1c2nc3ccccc3cc2Sc2cc3ccccc3nc21`, the growth is 5.23% (active).
Regarding `O=[N+]([O-])c1cccc(/C=N/NC(=S)NC23CC4CC(CC(C4)C2)C3)c1`, the growth is 68.1%.
Then `COc1cc2cc(Oc3ccc(NC(=O)Nc4ccc(C(F)(F)F)cc4)cc3)c(C)nc2cc1OC`, with 15%; and `c1ccc(CCCCc2ccc3ccccc3n2)cc1`, with 90.6%.
Then `COc1cc2c(Nc3ccc(-c4ccc(N)cc4)cc3)ncnc2c(OC)c1OC`, with 42.6%.
Next, `Cc1noc(C)c1CSc1ccccc1C(=O)N1CCN(c2cccc(C(F)(F)F)c2)CC1`: 88.2%; `O=C(Nc1ccc(OS(=O)(=O)c2ccccc2)cc1)C1CCCCC1`: 69.6%.
For the molecule `COc1cc(-c2csc(NC(=O)Nc3cc(C(F)(F)F)cc(C(F)(F)F)c3)n2)cc(OC)c1OC`, the growth was 9.2% (active).
Then `CC(C)c1cc(N=O)cc(C(C)C)c1O`, with 98.5%.
Next, `COc1cccc2ccc(CC(O)(c3ccccc3)c3ccccc3)nc12`: 97%; `COc1ccc(/C=C2/SC(=S)NC2=O)c(OC)c1OC`: 83.5%.
Then `COc1ccc(-c2n[nH]nc2-c2cc(OC)c(OC)c(OC)c2)cc1`, with 1.61% (active).
On to `CCN(CC)c1ccc(/C=C2\SC(=O)C(Nc3nnc(-c4cccnc4SCc4ccccc4)o3)C2=O)cc1` (stereo not given), for which the growth was 3.89% (active).
Then `CC(C1=C(CN(C(=O)Cc2cn(-c3ccccc3)nc2-c2ccc(Cl)cc2)C(C)C)Cc2ccccc21)c1ccccn1` (stereo not given), with 67.6%.
As for `Cc1c2c[n+](C(C)C)ccc2c(C)c2c1[nH]c1ccccc12`, the growth is 13.6%.
Then `CC(=O)COc1ccc(Cl)cc1Cl`, with 97.9%; and `O=C(CCCNC(=O)c1nc(-c2ccccc2)n(-c2ccccc2)n1)NO`, with 94.6%.
Then `O=S(=O)(Oc1ccc(-c2ccc3sccc3c2)cc1)c1ccccc1`, with 108%; and `CN1C(C(=O)Nc2ccccn2)=C(O)c2sc(Cl)cc2S1(=O)=O`, with 95.4%; and `COc1cc(C(=O)/C(C)=C/c2c[nH]c3ccccc23)cc(OC)c1OC`, with 18.1%.
As to `NC(N)=N/N=C(\N=Nc1ccccc1)c1ccc(Cl)cc1`, the growth is 36.3%.
Next, `COc1nc2c(c(=O)n1C)CN(c1ccccc1)C(=O)C(C)N2` (stereo not given): 99%.
Next, `CC(C)Cc1ccc([C@H](C)C(=O)O)cc1`: 101%; `Nc1nc(Cl)nc2c1ncn2C1O[C@H](CO)[C@@H](O)[C@@H]1F` (stereo not given in full): 27%; `COc1cc(/C=C2\CCCC3C2=Nc2ccccc2NC3c2cc(OC)c(OC)c(OC)c2)cc(OC)c1OC` (stereo not given): -11.4% (active).
Next, `Cc1cc(=O)n2nnc3cc(C(F)(F)F)ccc3n12`: 107%.
Take `Clc1ccc(/C=C2\CCCC3C2=Nc2ccccc2NC3c2ccc(Cl)cc2)cc1` (stereo not given): the growth is 20.8%.
Then `O=C(Nc1ccccc1)Nc1ncnc2c1ncn2-c1ccccc1`, with 48.9%.
Turning to `COc1ccc(C(=O)CSc2nc(-c3cc(OC)ccc3OC)cc(-c3ccc(OC)cc3)c2C#N)cc1`, the growth was 104%.
Then `NS(=O)(=O)Oc1ccc(-c2ccc3sccc3c2)cc1`, with 88.8%; and `Nc1nc(-c2cccnc2)nc2c1sc(=S)n2-c1ccccc1`, with 88.2%.
Then `CN1CCN(c2cc3c(cc2F)c(=O)c(C(=O)O)cn3-c2ccc(F)cc2)CC1`, with 106%; and `NC1=NC(c2ccc(Cl)cc2)C2=C(N1)/C(=C/c1ccc(Cl)cc1)CCC2` (stereo not given), with 13.9%.
Next, `C[C@]12CCC3c4ccc(O)cc4C[C@@H](CCCCCCCCCS(=O)CCCC(F)(F)C(F)(F)F)C3C1CC[C@@H]2O` (stereo not given in full): 68.3%; `NC1=NC(c2ccccc2)C2=C(N1)/C(=C/c1ccccc1)CCC2` (stereo not given): 34.8%; `O=C(COc1cccc(/C=C2\CSc3ccccc3C2=O)c1)c1ccc(Cl)cc1`: -97.9% (active).
As to `O=[N+]([O-])c1ccc(NCSc2ccc(Cl)cc2)cc1`, the growth was 82%.
Next, `Cc1ccc(NCCN(C)CC(C)O)c2c(=O)c3ccccc3sc12` (stereo not given): 31.9%.
Next, `CCCCCCCCCCCC[n+]1c(C)cc(N)c2ccccc21`: 8.56% (active); `CC[C@@H](C(=O)[C@@H](C)[C@@H](O)[C@H](C)[C@@H]1O[C@@H]([C@@H](CC)C(=O)O)CC[C@@H]1C)C1O[C@]2(C=CC(=O)[C@]3(CC[C@@](C)([C@H]4CC[C@](O)(CC)[C@H](C)O4)O3)O2)[C@H](C)C[C@@H]1C` (stereo not given in full): 24%.
